Screening results as filed in PubChem BioAssay.
TWEAK-Fn14 inh – TWEAK-Fn14 signaling inhibition | AID 1159606 | inhibition, % at 10 µM | TWEAK-stimulated Fn14 reporter cells, luciferase luminescence, 8 h | hit rate 2% among 360,000; in the data active means inhibition above about 50%
HIF-2a inh – blocks HIF-2a reporter activity; AID 624352; hit rate 0.72% among 360,000; 786-0 RCC cells HIF-2a reporter, luciferase luminescence, overnight; inhibition, % at 18.8 µM;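 active means inhibition of the luminescence signal of 40% or more relative to plate controls, in a single-dose primary screen at 18.75 µM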
Peg3 prom inh – reduces Peg3 promoter-driven luciferase expression in HeLa; HeLa PEG-Prom luciferase reporter, luminescence, overnight; inhibition, % at 20 µM; hit rate 1.7% among 360,000;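 active means inhibition of at least 50% at 20 µM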
CF NFkB block – cystic fibrosis NF-kB activation inhibition. inhibition, % at 5 µM. KKLEB NF-kB-GFP reporter, PAF-induced, GFP fluorescence overnight. hit rate 0.86% among 360,000;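 active means at least 50% inhibition at 5 µM, scaled per plate between neutral and stimulator controls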;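 further: PAF is a Pseudomonas aeruginosa culture filtrate used as stimulus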
TROY signal inh – inhibitors of TROY-dependent NF-kB signaling. Q293 LMP1-TROYcd NF-kB luciferase reporter, 4 h. inhibition, % at 10 µM. hit rate 0.98% among 360,000. AID 1347056;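 active means compounds whose plate-normalised and pattern-corrected inhibition of the luciferase reporter signal at the single screening dose is 50% or more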
KKLEB tox – counter-screen for CF NF-kB inhibitors: cytotoxicity. KKLEB CF airway cells viability, ATPlite luminescence, overnight; active compounds read low; cells stimulated with P. aeruginosa culture filtrate. activity change (cytotoxicity), % at 5 µM. hit rate 0.36% among 360,000;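 active means corrected activity change at or below -50% at 5 µM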
Mdm2 MdmX conf – confirmation of inhibitors of human Mdm2/MdmX interaction, set 2. inhibition, % at 8 µM. AID 504601. SaOS-2 split-luciferase Mdm2/MdmX complementation, luminescence. shares compounds with HIF-2a inh. hit rate 99% among 740;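 active means mean inhibition of the luminescence signal across two replicates at or above 26 percent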
Target sequence (O15151 whole entry, looked up): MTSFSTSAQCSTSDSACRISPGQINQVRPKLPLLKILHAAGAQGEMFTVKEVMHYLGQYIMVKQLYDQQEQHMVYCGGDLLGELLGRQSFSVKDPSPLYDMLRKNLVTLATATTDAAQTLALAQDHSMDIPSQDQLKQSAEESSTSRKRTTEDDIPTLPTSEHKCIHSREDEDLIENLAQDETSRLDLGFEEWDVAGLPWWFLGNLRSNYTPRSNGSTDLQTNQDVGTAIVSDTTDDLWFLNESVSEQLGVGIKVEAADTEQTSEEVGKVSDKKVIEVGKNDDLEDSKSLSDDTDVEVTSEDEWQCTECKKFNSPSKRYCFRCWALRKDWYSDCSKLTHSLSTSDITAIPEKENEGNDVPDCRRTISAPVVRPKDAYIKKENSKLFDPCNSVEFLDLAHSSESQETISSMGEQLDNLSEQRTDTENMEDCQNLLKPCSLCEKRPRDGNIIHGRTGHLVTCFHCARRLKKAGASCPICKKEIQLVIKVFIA
Target sequence (Q00987 whole entry, looked up): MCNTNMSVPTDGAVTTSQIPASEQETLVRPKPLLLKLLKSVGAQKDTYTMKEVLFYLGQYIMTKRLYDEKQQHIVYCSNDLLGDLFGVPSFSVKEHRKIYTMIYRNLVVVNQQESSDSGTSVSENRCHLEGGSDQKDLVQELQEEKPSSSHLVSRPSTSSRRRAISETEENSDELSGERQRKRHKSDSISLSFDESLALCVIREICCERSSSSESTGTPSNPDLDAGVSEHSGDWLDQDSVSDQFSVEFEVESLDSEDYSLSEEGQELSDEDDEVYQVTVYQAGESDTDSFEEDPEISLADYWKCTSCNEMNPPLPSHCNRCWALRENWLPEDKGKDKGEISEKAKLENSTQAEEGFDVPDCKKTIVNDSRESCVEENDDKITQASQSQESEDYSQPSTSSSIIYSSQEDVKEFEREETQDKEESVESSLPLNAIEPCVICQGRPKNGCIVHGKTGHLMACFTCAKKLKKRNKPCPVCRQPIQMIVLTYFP
HIF-2a inh conf – HIF-2a inhibition, single concentration confirmation. hit rate 56% among 1,800. shares compounds with HIF-2a inh. inhibition, % at 18.8 µM. 786-0 RCC cells, HIF-2a luciferase reporter luminescence, overnight;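 active means mean inhibition across four replicates of at least 40 percent at the single tested concentration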
HIF-1a counter – HIF-1a inhibition counter-screen for HIF-2a hits; shares compounds with HIF-2a inh; MiaPaCa-2 HIF-1a luciferase reporter, desferoxamine, overnight; inhibition, % at 18.8 µM; hit rate 72% among 1,800; AID 651589;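 active means mean inhibition of the reporter signal across four replicates at the single tested dose of 50% or more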
Each line names hits and unclear results; the compound was inactive in the other large screens (follow-up assays come after a bar, where shown). The list is not random: actives were taken first. Their share in the collection is about 3.9%.

Clc1ccc2c(N/N=C/c3ccccc3Br)ccnc2c1	Peg3 prom inh 84 | Mdm2 MdmX conf 103
[2H]C(CCOS(N)(=O)=O)c1ccc(C(C)(C)C)cc1 (stereo unspecified)	HIF-2a inh 57, Peg3 prom inh 59 | HIF-2a inh conf 63 | HIF-1a counter inactive
NS(=O)(=O)c1ccc(Cc2ncc(C(F)(F)F)cc2Cl)s1	none
CCOC(=O)c1sc(NC(=O)c2cc3c(s2)CCC(C)C3)nc1C (stereo unspecified)	HIF-2a inh 48 | HIF-2a inh conf 45 | HIF-1a counter inactive
Cc1nc(Cl)c(C(=O)NC(C)(C)C)c(C)c1Cl	none
NC(CO)c1csc(NC(=O)Nc2cccc(Cl)c2)n1 (stereo unspecified)	none
COCCCn1c(SCC(=O)NC2CCS(=O)(=O)C2)nnc1-c1ccc(Cl)cc1 (stereo unspecified)	none
CC(C)c1nnc(NC(=O)c2nc(S(=O)(=O)Cc3ccccc3)ncc2Cl)s1	TWEAK-Fn14 inh 93.7, HIF-2a inh 91.6, Peg3 prom inh 104.8, CF NFkB block 99.8, KKLEB tox -87.3 | Mdm2 MdmX conf 101.7
Oc1ccc(-c2cc(-c3ccc(O)cc3)nc(-c3ccccc3)n2)cc1	HIF-2a inh 66, TROY signal inh 54 | HIF-2a inh conf inactive | HIF-1a counter 104
COc1ccc2cc3c(N)nn(C(=O)c4ccccc4Cl)c3nc2c1	TWEAK-Fn14 inh 82, HIF-2a inh 43, CF NFkB block 77 | Mdm2 MdmX conf 99 | HIF-2a inh conf inactive | HIF-1a counter 94
Cc1cccc(C(=O)Oc2coc(CSc3nnc(NC(=O)C4CC4)s3)cc2=O)c1	none
CCC(C)NC(=O)C(Sc1ccccc1)c1ccccc1 (stereo unspecified)	none
CCC(C)(C)c1ccc(OCCCC[n+]2ccc(C)cc2)c(C(C)(C)CC)c1	none (no result: TWEAK-Fn14 inh, HIF-2a inh, Peg3 prom inh, CF NFkB block, TROY signal inh, KKLEB tox) | Mdm2 MdmX conf 102
Cc1cc2oc(=O)cc(Cn3ncc(Cl)c(Cl)c3=O)c2cc1Cl	TWEAK-Fn14 inh 79.8, Peg3 prom inh 106.1, CF NFkB block 87.8, TROY signal inh 82.6, KKLEB tox -68.7 | Mdm2 MdmX conf 103.0
CCOC(=O)c1c(NC(=O)c2ccco2)sc2c1CCCCC2	none
O=C(NCCc1c[nH]c2ccccc12)C(=O)NCC(c1ccco1)N1CCN(c2ccccc2)CC1 (stereo unspecified)	none
Cc1onc(-c2ccccc2)c1NC(=O)Nc1c(-c2ccccc2)noc1C	none
CCCCN1C(=O)C(=O)N(CC(=O)c2cc(C)n(-c3cc(C)on3)c2C)C1=O	none
Cc1ccc(-n2c(C)c([N+](=O)[O-])c3ccc(O)c(CN(C)C)c32)cc1	TWEAK-Fn14 inh 75, CF NFkB block 82, TROY signal inh 51 | Mdm2 MdmX conf 92
Nc1nc(N)c2c(ccc3c2ccn3Cc2cccc([N+](=O)[O-])c2)n1	TWEAK-Fn14 inh 79, HIF-2a inh 89, Peg3 prom inh 100 | HIF-2a inh conf inactive | HIF-1a counter 105
CS(=O)(=O)N1CCN(C(=O)c2ccc(F)cc2)CC1	none
CCOc1ccc2nc(N/C(N)=N/C(=S)Nc3ccc(OC)cc3)nc(C)c2c1	none
O=[N+]([O-])c1ccc(CCn2ccnc2)cc1	none
O=C(N=C1SC2CS(=O)(=O)CC2N1c1ccc(Br)cc1F)C1CC1 (stereo unspecified)	none
Cc1ccc(C)c(C(=O)Cn2ncc(Cl)c(Cl)c2=O)c1	TWEAK-Fn14 inh 68.3, HIF-2a inh 86.3, Peg3 prom inh 108.9 | HIF-2a inh conf inactive | HIF-1a counter 104.3
CCOC(=O)C1=C(C)NC2=C(C(=O)CC(c3cccs3)C2)C1c1cccs1 (stereo unspecified)	HIF-2a inh 46.4 | HIF-2a inh conf 52.1 | HIF-1a counter 63.3
CN(C)c1ncnc2c1ccn2C1OC(CO)C(O)C1O (stereo unspecified)	HIF-2a inh 44, KKLEB tox -63 | HIF-2a inh conf inactive | HIF-1a counter inactive
CCOc1ccc(NC(=O)c2cnccn2)cc1	none
O=C1C=CC(O)(c2cc(=O)c3c(O)cc(O)cc3o2)C=C1	TWEAK-Fn14 inh 92, HIF-2a inh 94, Peg3 prom inh 84, CF NFkB block 75, KKLEB tox -52 | HIF-2a inh conf 92 | HIF-1a counter 103
CCC(CO)Nc1ccn2nc(-c3cccs3)cc2n1 (stereo unspecified)	none
CC(=O)Nc1ccc(NC(=O)c2oc3cc(C)c(C)cc3c2C)cc1	HIF-2a inh 52 | HIF-2a inh conf 74 | HIF-1a counter inactive
CC(C)n1c(/C=C/[C@H](O)C[C@H](O)CC(=O)O)c(-c2ccc(F)cc2)c2ccccc21	HIF-2a inh 45 | HIF-2a inh conf inactive | HIF-1a counter inactive
COc1ccc(C(CC(=O)c2ccc(C)cc2)C(C#N)C#N)cc1OC (stereo unspecified)	TWEAK-Fn14 inh 88, HIF-2a inh 56, Peg3 prom inh 93, CF NFkB block 102, KKLEB tox -89 | HIF-2a inh conf inactive | HIF-1a counter 105
O=S1(=O)C=C(Sc2nc3cc(Cl)ccc3o2)c2ccccc21	TWEAK-Fn14 inh 64, Peg3 prom inh 102, CF NFkB block 88, KKLEB tox -100 | Mdm2 MdmX conf 103
Cc1cc(C)c(S(=O)(=O)NC2CC2)c(C)c1	none
C[C@H]1CN([C@@H](C)CO)S(=O)(=O)c2ccc(C#Cc3ccccn3)cc2O[C@H]1CN(C)Cc1ccc(F)cc1	none
COc1ccc(NC(=O)c2ccc(CNc3c(NC4CCCCC4)c(=O)c3=O)cc2)cc1OC	none
FC(F)(F)c1nc2ccccc2n2c(-c3ccc(Cl)cc3)nnc12	HIF-2a inh 46, Peg3 prom inh 51, CF NFkB block 76, KKLEB tox -56 | HIF-2a inh conf inactive | HIF-1a counter 86
O=C(CCC(=O)Nc1ccccc1)N/N=C/c1cccnc1	none
Cc1nc2ccccc2nc1CSc1nnc(N)s1	none
CC1=CC(C)(C)Nc2ccc(OC(=O)CN3C(=O)c4cccc5cccc(c45)C3=O)cc21	TWEAK-Fn14 inh 52, HIF-2a inh 74 | HIF-2a inh conf 89 | HIF-1a counter 72
COc1cc(/C=C/C(=O)c2ccc(NS(=O)(=O)c3ccc(C)cc3)cc2)cc(OC)c1O	TWEAK-Fn14 inh 60, HIF-2a inh 54, Peg3 prom inh 65 | HIF-2a inh conf 64 | HIF-1a counter 104
